According to article PMC4552634, “A New Set of Chemical Starting Points with Plasmodium falciparum Transmission-Blocking Potential for Antimalarial Drug Discovery” (PLoS ONE, 2015):
Hit rate of the full screen: of about 13,000 compounds, about 3,200 (25%) showed an effect of 50% or more. This is one part of the list.

What follows are molecules tested on P. falciparum stage V gametocytes. Settings: 48 h, 5 µM; inhibitor.
Parameters: BacTiter-Glo ATP luminescence viability of purified stage V gametocytes in 384-well plates, per cent inhibition versus DMSO
In the case of `N#Cc1cncc(-c2nc3c(N4CCC(Cc5ccccc5)CC4)cccc3n2CCNCc2ccccc2)c1` [TCMDC-133546], the “% Inhibition” value is reported as 51.69%. With `NC(=O)c1cnc2ccc(-c3cncs3)cc2c1Nc1ccc(F)c(Cl)c1` [TCMDC-138566] the “% Inhibition” value was 50.74%. For `CS(=O)(=O)N(c1ccccc1)c1cc(C(=O)N[C@@H](Cc2ccccc2)[C@H](O)CNC2CCCCC2)cc(N2CCCC2=O)c1` [TCMDC-138850], the “% Inhibition” value was 25.67%. With `CCN(CC)c1nc(-c2ccccc2)cc(-c2ccccc2)c1C#N` [TCMDC-125830] the “% Inhibition” value was -26.16%. For `O=C(Nc1ccc(Cl)cc1)Nc1cccc(-c2ccc(-c3nc4ccccc4[nH]3)cc2)c1` [TCMDC-133182], the “% Inhibition” value was -15.2%. For `O=C(Nc1cccc(Cl)c1Cl)Nc1ccnc2ccccc12` [TCMDC-139462], the “% Inhibition” value was 3.661%. For `O=C(NC1CCN(c2ccnc3cc(Cl)ccc23)C1)c1cccc(F)c1` (centres unmarked) [TCMDC-133656], the “% Inhibition” value was 0.5042%. For `CC1CN(Cc2ccc(-c3ccc(-c4nc5ccccc5[nH]4)cc3)cc2)CC(C)O1.O=C(O)C(F)(F)F` (centres unmarked) [TCMDC-133828], the “% Inhibition” value was -35.16%. For `COc1cc(-c2nc(-c3ccc4c(c3)CCC4=NO)c(-c3ccncc3)[nH]2)ccc1OCCN1CCCCC1` [TCMDC-141257], the “% Inhibition” value was 22.85%. `CC1CCCN(C(=O)c2cc(-c3ccccn3)nc3c(Cl)cccc23)C1` (centres unmarked) [TCMDC-125218] was tested, and the “% Inhibition” value was 20.47%. With `Cc1ccc(S(=O)(=O)N2CCN(C(=O)c3cc(-c4ccccc4)n[nH]3)CC2)cc1` [TCMDC-124401] the “% Inhibition” value was -51.82%. In the case of `CCCCCCP(=O)(COc1ccc(CCN(CC(O)COc2cccc3[nH]c(C(N)=O)cc23)CC(O)COc2cccc3[nH]c(C(N)=O)cc23)cc1)OCCCC` (centres unmarked) [TCMDC-139041], the “% Inhibition” value is reported as 20.08%. With `CC(=O)Nc1ccc2[nH]cc(C3CCN(CC4CCC(NC(=O)/C=C/c5ccccc5Cl)CC4)CC3)c2n1` (stereo not drawn) [TCMDC-140111] the “% Inhibition” value was 60.6%. With `Cc1nc(Nc2ccc(F)cc2)nc(N2CCc3ccccc3C2C)c1CO` (centres unmarked) [TCMDC-141074] the “% Inhibition” value was -64.94%. In the case of `Cc1cc(Nc2ncc3c(n2)N(C2CCC2)CC3)ccc1N1CCN(C)CC1` [TCMDC-134146], the “% Inhibition” value is reported as 20.06%. With `Nc1nccc2ccc(Oc3ccncc3)cc12` [TCMDC-136517] the “% Inhibition” value was 51.03%. `Cc1ccc(Cc2c(N)nc3nc(N)nc(N)c3c2C)cc1` [TCMDC-138063] was tested, and the “% Inhibition” value was 9.056%. For `Cc1ccccc1C1CCN(c2ccc(C(=O)NC3CC3)cn2)CC1` [TCMDC-134592], the “% Inhibition” value was 24.07%. `Nc1c2c(nc3ccc(NC(=O)c4ccccc4)cc13)CCCC2` [TCMDC-139043] was tested, and the “% Inhibition” value was 28.63%. For `COc1ccc2nccc(N3CCC(CCNCc4ccc5c(n4)NC(=O)CO5)CC3)c2n1` [TCMDC-141943], the “% Inhibition” value was 5.733%. With `Cc1cc(C)n2nc(C(=O)Nc3cc(C(F)(F)F)ccc3N3CCOCC3)nc2n1` [TCMDC-123614] the “% Inhibition” value was 4.468%. With `CN(C)CCCOc1ccc(CN2CCC(c3c[nH]c4ccc(NCC5CCCCC5)cc34)CC2)cc1` [TCMDC-140737] the “% Inhibition” value was 96.97%. `Cc1cc(N[C@@H](Cc2ccccc2)C(=O)NCCCOC(C)C)nc(NCCc2ccc(F)cc2)n1` [TCMDC-134866] was tested, and the “% Inhibition” value was 73.24%. For `Cc1cccc(-c2ccc(NC(=O)C3CCN(Cc4cccc(O)c4)CC3)cc2)c1` [TCMDC-124641], the “% Inhibition” value was 44.56%. With `CC(=O)Oc1cc(OCc2ccccc2)c(OC(C)=O)c(OCc2ccccc2)c1` [TCMDC-123938] the “% Inhibition” value was -24.96%. `CCCCOc1ccc(CNCCCCCCNCc2ccc(OCCCC)c3ccccc23)c2ccccc12` [TCMDC-137281] was tested, and the “% Inhibition” value was 121.9%. `CCN(CC)CCCN1CCN(C(=O)c2cccc(-c3noc(C(F)(F)F)n3)c2)CC1` [TCMDC-132421] was tested, and the “% Inhibition” value was -5.247%. With `N#Cc1ccc(N2CCN(Cc3ccc(-c4ccc(-c5nc6ccc(F)cc6[nH]5)s4)cc3)CC2)nc1` [TCMDC-133115] the “% Inhibition” value was -21.41%. For `c1cc(-c2ccc(CN3CCCCC3)cc2)cc(-c2nc3ccccc3[nH]2)c1` [TCMDC-133917], the “% Inhibition” value was -5.733%. In the case of `N/C(=N\c1ncccn1)Nc1cccc(Cc2ccccc2)n1` [TCMDC-138948], the “% Inhibition” value is reported as -9.706%. `CCN(CCC1(c2ccc(Cl)c(Cl)c2)CN(C(=O)c2cc(OC)c(OC)c(OC)c2)CCO1)C1CC2c3ccccc3CC21` (centres unmarked) [TCMDC-135570] was tested, and the “% Inhibition” value was -88.52%. In the case of `Cc1cc(C(=O)N(Cc2ccc(-c3ccc(CNCCc4ccc(S(C)(=O)=O)cc4)cn3)cc2)C(C)CN(C)C)ccc1[N+](=O)[O-]` (centres unmarked) [TCMDC-141521], the “% Inhibition” value is reported as 51.26%. In the case of `OC(CNC1CCCCC1)Cn1c2ccc(I)cc2c2cc(I)ccc21` (stereo not drawn) [TCMDC-124074], the “% Inhibition” value is reported as 101.6%. In the case of `COc1ccc(NC(=O)Nc2nc(-c3ccc(Cl)c(C)c3)cs2)cc1N1CCN(C)CC1` [TCMDC-139155], the “% Inhibition” value is reported as 8.522%. For `O=C(Nc1ccc(CN2CCOCC2)cc1)c1ccc(-c2ccc(Cl)cc2)o1` [TCMDC-124455], the “% Inhibition” value was 70.13%. For `COc1cc(CCNC(=N)/C=C/c2ccc(Cl)cc2)ccc1Cl` [TCMDC-137457], the “% Inhibition” value was 106.7%. With `O=c1cc(NCCNCc2cccc(-c3ccccc3)c2)[nH]c2ccccc12` [TCMDC-139376] the “% Inhibition” value was 20.69%. `Cc1cccc2nc(-c3cccc(-c4ccc(CN5CCC(C(N)=O)CC5)cc4)c3)[nH]c12.O=C(O)C(F)(F)F` [TCMDC-132697] was tested, and the “% Inhibition” value was 21.78%. For `O=C(NC1CCN(CCCc2ccccc2)CC1)c1ccc(-c2cccc(C(F)(F)F)c2)s1` [TCMDC-134323], the “% Inhibition” value was -38.84%. For `CC(C)(C)c1cc(NC2CC2)nc(-c2ccccn2)n1` [TCMDC-125826], the “% Inhibition” value was 69.03%. For `Cc1ccc(NC(=O)c2ccc3ncccc3c2)cc1OC1CCN(Cc2ccsc2)C1` (stereo not drawn) [TCMDC-133949], the “% Inhibition” value was -9.977%. With `COc1ccc(NC(=O)c2ccc(-c3cccc(OCc4ccccc4)c3)cc2)cc1N1CCN(C)CC1` [TCMDC-138991] the “% Inhibition” value was -59.54%. In the case of `Cc1c(CNCCCNc2nc3ccncc3[nH]2)sc(Br)c1Br` [TCMDC-140512], the “% Inhibition” value is reported as 32.17%. `O=C(NCc1cccc(C(F)(F)F)c1)c1ccc(CNC(=O)c2ccc(O)c(-c3ccc(Cl)c(Cl)c3)c2)cc1` [TCMDC-140834] was tested, and the “% Inhibition” value was 9.818%. `S=C(NCCc1ccc(Cl)cc1)N1CCC(CN2CCC(c3c[nH]c4ccccc34)CC2)CC1` [TCMDC-140193] was tested, and the “% Inhibition” value was 39.79%. With `Cc1cnc(C(=O)Nc2cccc(-c3cccc(-c4nc5ccc(F)cc5[nH]4)c3)c2)cn1` [TCMDC-137027] the “% Inhibition” value was 68.21%. With `O=C(Nc1ccc(Cl)cc1)c1ccc(CN2CCCN(Cc3ccccc3)CC2)cc1` [TCMDC-136401] the “% Inhibition” value was -26.98%. For `Cn1cncc1C(=O)NC1CCN(c2ccnc(Nc3ccc(F)cc3)n2)C1` (stereo not drawn) [TCMDC-133600], the “% Inhibition” value was -9.129%. In the case of `CN(C)CCOc1cc(NC(=O)Nc2cccc3c(-c4ccncc4)cccc23)ccc1I` [TCMDC-139143], the “% Inhibition” value is reported as 27.84%. For `CC(=O)Nc1ccc(OCCN(CC(C)C)c2ccc(C#N)c(C(F)(F)F)c2)c(Cl)c1` [TCMDC-137002], the “% Inhibition” value was 29.5%. `CCN(C)CCCn1c(N(C)C)nc2cc(-n3cnc4cc(-c5ccc(Cl)cc5)sc4c3=O)ccc21` [TCMDC-138926] was tested, and the “% Inhibition” value was -50.75%. With `COc1cccc(CNC(=O)c2cc(CNCc3ccccc3)ccc2-c2cccc(CNCc3ccc(-c4ccccc4)cc3)c2)c1` [TCMDC-139616] the “% Inhibition” value was 14.44%. In the case of `Cn1c(=N)cc(-c2ccc(Br)cc2)c2c(=O)[nH]c(N)nc21` [TCMDC-137743], the “% Inhibition” value is reported as 6.431%. In the case of `N#Cc1ccc(-c2ccc(C(=O)NCCCCN3CCC(c4cc(Br)c5c(c4O)CCCC5)CC3)cc2)cc1` [TCMDC-135238], the “% Inhibition” value is reported as -99.04%. `CN(C)CCN(C)Cc1nc(-c2ccc3c(Nc4ccc(Oc5ccccc5)cc4)ccnc3c2)cs1` [TCMDC-138408] was tested, and the “% Inhibition” value was 77.6%. With `c1ccc(-c2cc(NCc3cccc4ccccc34)c3[nH]ncc3n2)cc1` [TCMDC-139455] the “% Inhibition” value was 76.18%. With `O=C(NCCCCCN1CCC(c2c[nH]c3ccccc23)CC1)Nc1ccc(I)cc1` [TCMDC-139165] the “% Inhibition” value was -24.33%. With `CCN(CC)CCN(CCN(CC)CC)c1ccc(-c2nc3cc(Cl)c(Cl)cc3[nH]2)cc1` [TCMDC-139329] the “% Inhibition” value was 70.38%. With `Cc1ccc(Nc2nc(-c3ccccn3)cs2)nc1` [TCMDC-125854] the “% Inhibition” value was 98.08%. For `Cc1cc(N(CCO)CCCN2CCCCC2)nc(Nc2ccc(Cl)cc2)n1` [TCMDC-137444], the “% Inhibition” value was 33.27%. `CS(=O)(=O)CCNCc1cccc(-c2cc3c(Nc4ccc(OCc5ccccc5)cc4)ncnc3cn2)c1` [TCMDC-138240] was tested, and the “% Inhibition” value was 8.889%. `c1ccc2c(c1)CN(Cc1ccsc1)CC1(CCN(Cc3c[nH]c4cnccc34)CC1)O2` [TCMDC-133374] was tested, and the “% Inhibition” value was -8.367%. `C[C@@H](Oc1cc(-n2cnc3ccc(OCC4CCN(S(C)(=O)=O)CC4)cc32)sc1C(N)=O)c1ccccc1C(F)(F)F` [TCMDC-135685] was tested, and the “% Inhibition” value was 34.9%. For `COc1ccc(/C=C/C(=O)N2CCc3cc4nccc(N5CCN6CCC[C@H]6C5)c4cc32)cc1` [TCMDC-140046], the “% Inhibition” value was -29.41%. With `Clc1ccc2nccc(N3CCC(CN4CCC(c5c[nH]c6ccccc56)CC4)CC3)c2c1` [TCMDC-134281] the “% Inhibition” value was 0.1691%.
